Results from PubChem BioAssay AID504604 (National Center for Advancing Translational Sciences (NCATS), 2011).
Where “and” joins values, the source holds several entries; their conditions need not be identical. Equal entries are not always repeated. Calls of active or inactive are those of the source. Calls follow the shape of the dose curve; as a rule, active = well fitted inhibition curve with a large enough effect; inconclusive = small, poorly fitted or top-dose-only effect; inactive = flat fitted curve, though single readings scatter.

Experiment: Quantitative high throughput screen to test activity of anti-malarial compounds in the Dd2 strain of Plasmodium Falciparum
Settings: P. falciparum Dd2 in RBCs, SYBR Green growth, 72 h
Excerpt: NIH Molecular Libraries Probe Production Network [MLPCN] NIH Chemical Genomics Center [NCGC] MLPCN Grant: R21 NS059500 Assay Provider: David Fidock and Eric Ekland, Columbia University The goal of this screen is to measure the ability of a set of anti-malarial compounds to inhibit the Dd2 strain of P. falciparum. These compounds have been screened in a delayed death phenotype assay and have been identified as inhibitors of the delated death phenotype, by inhibiting the development of the apicoplast in the malarial parasite Plasmodium falciparum (described below) The biochemical processes that make this organelle essential for erythrocytic stage parasites are not well understood. However, antibiotics, such as azithromycin and tetracycline, which target the apicoplast translational machinery, have a potent antimalarial effect. […] We have developed a cell-based assay that measures parasite growth based on the expression of an integrated copy of a firefly luciferase reporter. To detect small molecules that cause this 'delayed death' phenotype, erythrocytes infected with the luciferase-expressing parasites were incubated with compounds for either one or two generations, corresponding to 48 and 96 hours, respectively. Compounds that inhibit parasite growth in the second generation, but not the first, should be enriched in antimalarials that target the apicoplast. Growth inhibition is detected by a decrease in luciferase activity
3 ul culture medium was dispensed into black clear-bottom plates (aurora) with multidrop Combi followed by a pin-transfer of […] compounds and positive control into assay plates. (Controls: 1 mM Artemisinin 1:2 dilution in duplicate Multi-Drop dispense of P. falciparum infected RBCs (0.3% parasitemia, 2.5% hematocrit final concentration) followed by 72 hr incubation (37C, 5% CO2). Multi-drop dispense 2 ul 10 X SYBR Green lysis buffer ([…] Tris-HCl, 10 mM EDTA, 0.16% saponin (w/v), 1.6% Triton-X (v/v), 10 x SYBR Green I supplied as 10,000 x final concentration by Invitrogen) into assay plates. Incubated at Room temperature, overnight in the dark and then read using Envision (Perkin Elmer) with fluorescence intensity at 485 nm excitation and 535 nm emission wavelengths.

Potency, active:
Cc1noc(C)c1NC(=O)Nc1ccc2c(c1)C(=O)N(C(C)C)C[C@@H](C)[C@H](CN(C)S(=O)(=O)c1ccc(F)cc1)OCCCC[C@H](C)O2 179 nM and 2.52 µM
C[C@@H]1CN(C)C(=O)c2cc(NC(=O)Nc3ccccc3)ccc2O[C@@H](C)CCCCO[C@@H]1CN(C)S(=O)(=O)c1ccc(F)cc1 3570 nM
C[C@@H]1CN([C@H](C)CO[Si](C)(C)C(C)(C)C)C(=O)c2cc(NC(=O)Nc3ccccc3)ccc2O[C@@H](C)CCCCO[C@H]1CN(C)S(=O)(=O)c1ccc(F)cc1 565 nM
C[C@@H]1CN([C@@H](C)CN=[N+]=[N-])C(=O)c2cc(NC(=O)Nc3ccccc3)ccc2O[C@@H](C)CCCCO[C@H]1CN(C)S(=O)(=O)c1ccc(F)cc1 56.5 nM
COc1ccc(COCCN2C[C@@H](C)[C@H](CN(C)S(=O)(=O)c3ccc(F)cc3)OCCCC[C@H](C)Oc3ccc(NC(=O)Nc4ccccc4)cc3C2=O)cc1 252 nM
C[C@@H]1CN([C@@H](C)COC(=O)C(C)(C)C)C(=O)c2cc(NC(=O)Nc3ccccc3)ccc2O[C@@H](C)CCCCO[C@H]1CN(C)S(=O)(=O)c1ccc(F)cc1 50.4 nM
COCCOCOC[C@H](C)N1C[C@@H](C)[C@H](CN(C)S(=O)(=O)c2ccc(F)cc2)OCCCC[C@H](C)Oc2ccc(NC(=O)Nc3ccccc3)cc2C1=O 35.7 nM
C[C@@H]1CN([C@@H](C)CO[Si](C)(C)C(C)(C)C)C(=O)c2cc(NC(=O)Nc3ccccc3)ccc2O[C@@H](C)CCCCO[C@H]1CN(C)S(=O)(=O)c1ccc(F)cc1 5 nM
C[C@@H]1CN([C@@H](C)CO)C(=O)c2cc(NC(=O)Nc3ccccc3)ccc2O[C@@H](C)C/C=C\CO[C@H]1CN(C)S(=O)(=O)c1ccc(F)cc1 1260 nM
C[C@@H]1CN([C@@H](C)CO)C(=O)c2cc(NC(=O)Nc3ccccc3)ccc2O[C@@H](C)CCCCO[C@H]1CN(C)S(=O)(=O)c1cccc(F)c1 50.4 nM
C[C@@H]1CN([C@@H](C)CO)C(=O)c2cc(NC(=O)Nc3ccccc3)ccc2O[C@@H](C)CCCCO[C@H]1CN(C)S(=O)(=O)c1cccnc1 4490 nM
C[C@@H]1CN([C@@H](C)COC(=O)c2ccccc2)C(=O)c2cc(NC(=O)Nc3ccccc3)ccc2O[C@@H](C)CCCCO[C@H]1CN(C)S(=O)(=O)c1ccc(F)cc1 179 nM
CC(C)N1C[C@@H](C)[C@H](CN(C)S(=O)(=O)c2ccc(F)cc2)OCCCC[C@H](C)Oc2ccc(NC(=O)Nc3ccccc3)cc2C1=O 56.5 nM
C[C@@H]1CN([C@@H](C)CO)C(=O)c2cc(NC(=O)Nc3ccccc3)ccc2O[C@@H](C)CCCCO[C@H]1CN(C)Cc1ccc(C(F)(F)F)cc1 1590 nM
C[C@@H]1CN([C@@H](C)CO)C(=O)c2cc(Nc3nc4ccccc4o3)ccc2O[C@@H](C)CCCCO[C@H]1CN(C)S(=O)(=O)c1ccc(F)cc1 2000 nM
Cc1noc(C)c1NC(=O)Nc1ccc2c(c1)C(=O)N([C@@H](C)CO)C[C@@H](C)[C@H](CN(C)S(=O)(=O)c1ccc(F)cc1)OCCCC[C@H](C)O2 634 nM
C[C@@H]1CCCCO[C@H](CN(C)C(=O)Nc2ccc(F)cc2)[C@H](C)CN([C@@H](C)CO)C(=O)c2cc(NS(=O)(=O)c3ccccc3)ccc2O1 504 nM
C[C@@H]1CN(CCO)C(=O)c2cc(NC(=O)Nc3ccccc3)ccc2O[C@@H](C)CCCCO[C@H]1CN(C)S(=O)(=O)c1ccc(F)cc1 2520 nM
CC(C)NC(=O)Nc1ccc2c(c1)C(=O)N([C@@H](C)CO)C[C@@H](C)[C@H](CN(C)S(=O)(=O)c1ccc(F)cc1)OCCCC[C@H](C)O2 1790 nM
C[C@@H]1CN([C@@H](C)CO)C(=O)c2cc(N)ccc2O[C@@H](C)CCCCO[C@H]1CN(C)S(=O)(=O)c1ccc(F)cc1 711 nM
COCOC[C@H](C)N1C[C@@H](C)[C@H](CN(C)S(=O)(=O)c2ccc(F)cc2)OCCCC[C@H](C)Oc2ccc(NC(=O)Nc3ccccc3)cc2C1=O 28.3 nM
C[C@@H]1CN([C@@H](C)CO)C(=O)c2cc(NC(=O)Nc3ccccc3)ccc2O[C@@H](C)C/C=C/CO[C@H]1CN(C)S(=O)(=O)c1ccc(F)cc1 565 nM
C=CCOC(=O)N(C)C[C@@H]1OCCCC[C@H](C)Oc2ccc(NC(=O)Nc3ccccc3)cc2C(=O)N([C@@H](C)CO)C[C@H]1C 1260 nM
C=CCOC(=O)N(C)C[C@@H]1OCCCC[C@H](C)Oc2ccc(NC(=O)Nc3ccccc3)cc2C(=O)N([C@H](C)COC(=O)c2ccccc2)C[C@H]1C 896 nM
C=CCOC(=O)N(C)C[C@H]1OCCCC[C@H](C)Oc2ccc(NC(=O)Nc3ccccc3)cc2C(=O)N([C@@H](C)CO[Si](C)(C)C(C)(C)C)C[C@H]1C 565 nM
C[C@@H]1CN([C@@H](C)COC(=O)c2ccccc2)C(=O)c2cc(NC(=O)Nc3ccccc3)ccc2O[C@@H](C)CCCCO[C@H]1CN(C)C(=O)OC(C)(C)C 798 nM
COc1ccc(COC[C@H](C)N2C[C@@H](C)[C@H](CN(C)Cc3ccc(OC)cc3)OCCCC[C@H](C)Oc3ccc(NC(=O)Nc4ccccc4)cc3C2=O)cc1 798 nM
C[C@@H]1CN([C@@H](C)CO)C(=O)c2cc(NC(=O)Nc3ccccc3)ccc2O[C@@H](C)CCCCO[C@H]1CN(C)S(=O)(=O)c1ccccc1F 2000 nM
C[C@@H]1CN([C@@H](C)COC(C)(C)C)C(=O)c2cc(NC(=O)Nc3ccccc3)ccc2O[C@@H](C)CCCCO[C@H]1CN(C)S(=O)(=O)c1ccc(F)cc1 3.6 nM
C[C@@H]1CN(CCO[Si](C)(C)C(C)(C)C)C(=O)c2cc(NC(=O)Nc3ccccc3)ccc2O[C@@H](C)CCCCO[C@H]1CN(C)S(=O)(=O)c1ccc(F)cc1 225 nM
C[C@@H]1CN([C@@H](C)CO)C(=O)c2cc(NC(=O)Nc3ccccc3)ccc2O[C@@H](C)CCCCO[C@H]1CN(C)S(=O)(=O)c1ccc(C(F)(F)F)cc1 1130 nM
C[C@@H]1CCCCO[C@@H](CN(C)Cc2ccc(F)cc2)[C@H](C)CN([C@@H](C)CO)C(=O)c2cc(NC(=O)Nc3ccccc3)ccc2O1 6340 nM
C[C@@H]1CN([C@@H](C)CO)C(=O)c2cc(NC(=O)Nc3ccccc3)ccc2O[C@@H](C)CCCCO[C@H]1CN(C)C(=O)OC(C)(C)C 2250 nM
